Data published in a collection of fitness landscapes (doi:10.1126/science.1257360).
Whole data set: some 140,000 sequences, median “enrichment ratio after two sorts for PhoP signalling” near 0, cut for the highest 2% near 11. Many of the other results were omitted from the sample, so the highest values are more common in it than they were.

B1: PhoQ; a variant is named by its letters at X, in order, P23837 (parent)
chain: MKKLLRLFFPLSLRVRFLLATAAVVLVLSLAYGMVALIGYSVSFDKTTFRLLRGESNLFYTLAKWENNKLHVELPENIDKQSPTMTLIYDENGQLLWAQRDVPWLMKMIQPDWLKSNGFHEIEADVNDTSLLLSGDHSIQQQLQEVREDDDDAEMTHSVAVNVYPATSRMPKLTIVVVDTIPVELKSSYMVWSWFIYVLSANLLLVIPLLWVAAWWSLRPIEALAKEVRELEEHNRELLNPATTRELTSLVRNLNRLLKSERERYDKYRTTLTDLTHSLKTPLXXLQXXLRSLRSEKMSVSDAEPVMLEQISRISQQIGYYLHRASMRGGTLLSRELHPVAPLLDNLTSALNKVYQRKGVNISLDISPEISFVGEQNDFVEVMGNVLDNACKYCLEFVEISARQTDEHLYIVVEDDGPGIPLSKREVIFDRGQRVDTLRPGQGVGLAVAREITEQYEGKIVAGESMLGGARMEVIFGRQHSAPKDE

Variants of: B1
Assay: enrichment ratio after two sorts for PhoP signalling (ratio (wild type AVST 3.29)); higher = more functional
Conditions: with PhoP (E. coli)

Row | Variant | enrichment ratio
1 | HWKG | ≤ 0.25
2 | HYVN | ≤ 0.25
3 | FNKS | ≤ 0.25
4 | WKFR | ≤ 0.25
5 | VMIH | ≤ 0.25
6 | FQCV | ≤ 0.25
7 | TTTM | 19.4
8 | SRTM | 1.44
9 | YTTM | 8.49
10 | KYCM | ≤ 0.25
11 | SICM | 14.4
12 | KYTM | ≤ 0.25
13 | KYCL | ≤ 0.25
14 | SIRL | ≤ 0.25
15 | GTTM | 4.35
16 | SITM | 22.9
17 | SICL | 11.3
18 | WICM | ≤ 0.25
19 | NSAY | ≤ 0.25
20 | MERT | ≤ 0.25
21 | IMPC | ≤ 0.25
22 | AHIW | ≤ 0.25
23 | YHGK | ≤ 0.25
24 | MHLE | ≤ 0.25

Row | Variant | enrichment ratio
25 | TWGP | ≤ 0.25
26 | GSVG | ≤ 0.25
27 | KYCQ | ≤ 0.25
28 | SIGQ | 10.4
29 | STTM | 14.3
30 | SIPM | 19.8
31 | SICQ | 27.6
32 | QETM | ≤ 0.25
33 | SIPA | 0.817
34 | KYPM | ≤ 0.25
35 | LTTM | ≤ 0.25
36 | VWYY | ≤ 0.25
37 | EDMQ | ≤ 0.25
38 | VNHC | ≤ 0.25
39 | AYRQ | ≤ 0.25
40 | YGPP | ≤ 0.25
41 | IQKL | ≤ 0.25
42 | GASY | ≤ 0.25
43 | SPIT | ≤ 0.25
44 | AGYW | ≤ 0.25
45 | KSLH | ≤ 0.25
46 | ATLH | 11.5
47 | STLH | 12.2
48 | KYLH | ≤ 0.25

Row | Variant | enrichment ratio
49 | SRLH | ≤ 0.25
50 | LTLH | ≤ 0.25
51 | SYLH | 0.355
52 | SSLH | 11.4
53 | ITLH | ≤ 0.25
54 | SPLH | ≤ 0.25
55 | SELH | 19.4
56 | NSLH | ≤ 0.25
57 | ASPV | 0.706
58 | LLVM | ≤ 0.25
59 | PRDH | ≤ 0.25
60 | IQGR | ≤ 0.25
61 | RVGK | ≤ 0.25
62 | TQAC | 4.85
63 | VIMQ | ≤ 0.25
64 | WTKP | ≤ 0.25
65 | ENII | ≤ 0.25
66 | GTLH | 8.02
67 | TTLH | 19.7
68 | YTLH | 0.617
69 | MYEQ | ≤ 0.25
70 | EQLV | ≤ 0.25
71 | SLLV | 6.62
72 | YGLA | 12.8

Row | Variant | enrichment ratio
73 | NQLV | ≤ 0.25
74 | SILV | 2.22
75 | SELV | 19.5
76 | QELV | ≤ 0.25
77 | NELV | 2.93
78 | YGLT | 7.13
79 | TELV | 25.1
80 | TQLV | 26.3
81 | YGLS | 7.31
82 | WPNN | ≤ 0.25
83 | YKHG | ≤ 0.25
84 | AFWQ | ≤ 0.25
85 | GIFI | ≤ 0.25
86 | TQRG | ≤ 0.25
87 | LAFQ | 2.23
88 | NEYD | ≤ 0.25
89 | EVIK | ≤ 0.25
90 | QFDL | ≤ 0.25
91 | MRMI | ≤ 0.25
92 | SINK | 1.25
93 | RMYK | ≤ 0.25
94 | MILV | 13
95 | ITLV | 7.88
96 | FTLV | 10.2

Row | Variant | enrichment ratio
97 | LTLV | 1.55
98 | YTLV | 15.7
99 | YYLV | ≤ 0.25
100 | CTLV | 0.326
101 | TTLV | 17.9
102 | MIHK | ≤ 0.25
103 | MFLV | ≤ 0.25
104 | ATLV | 12.7
105 | GTLV | 7.85
106 | FHSF | ≤ 0.25
107 | HDGN | ≤ 0.25
108 | TQVH | 8.69
109 | LPSI | ≤ 0.25
110 | ANRW | ≤ 0.25
111 | MCHW | ≤ 0.25
112 | GFAN | ≤ 0.25
113 | KGPY | ≤ 0.25
114 | SFLV | 1.19
115 | SALV | 14.6
116 | NSLV | 2.78
117 | FSLV | 8.86
118 | TSLV | 14.6
119 | KSLV | ≤ 0.25
120 | SKHK | ≤ 0.25

Row | Variant | enrichment ratio
121 | KQLV | ≤ 0.25
122 | SSLV | 16.8
123 | SKLV | 12
124 | DLQF | ≤ 0.25
125 | PGYR | ≤ 0.25
126 | QDIQ | ≤ 0.25
127 | RNIE | ≤ 0.25
128 | YSWN | ≤ 0.25
129 | IQID | ≤ 0.25
130 | LDQS | ≤ 0.25
131 | SPLV | ≤ 0.25
132 | STLV | 15.4
133 | DPLV | ≤ 0.25
134 | SQLV | 11.8
135 | QPLV | ≤ 0.25
136 | KYLV | ≤ 0.25
137 | MPLV | ≤ 0.25
138 | SYLV | 0.334
139 | MELV | 18.1
140 | NFLV | ≤ 0.25
141 | MMLV | ≤ 0.25
142 | YGLV | 13.5
143 | ITPL | ≤ 0.25
144 | WHNG | ≤ 0.25

Row | Variant | enrichment ratio
145 | TSSF | 9.67
146 | YPTT | ≤ 0.25
147 | ISMW | ≤ 0.25
148 | FIHY | ≤ 0.25
149 | QLFD | 3.39
150 | HRQG | ≤ 0.25
151 | YGWM | ≤ 0.25
152 | YGDM | 0.798
153 | YGLM | 13
154 | HFAL | ≤ 0.25
155 | SCRE | ≤ 0.25
156 | DVLL | ≤ 0.25
157 | TASE | 11.3
158 | NASE | ≤ 0.25
159 | KASE | ≤ 0.25
160 | DDSE | 1.96
161 | NESE | ≤ 0.25
162 | TESE | 20
163 | RISE | ≤ 0.25
164 | TISE | 24.4
165 | QESE | ≤ 0.25
166 | AISE | 2.44
167 | SESE | 24.9
168 | SLSE | 1.48

Row | Variant | enrichment ratio
169 | HLPY | ≤ 0.25
170 | MSKE | ≤ 0.25
171 | YPSK | ≤ 0.25
172 | TVFP | ≤ 0.25
173 | VDTN | ≤ 0.25
174 | SNSE | 16.4
175 | SPSE | ≤ 0.25
176 | SISE | 12.6
177 | DPSE | ≤ 0.25
178 | NVSE | ≤ 0.25
179 | TVSE | 14.1
180 | GNSE | ≤ 0.25
181 | SQSE | 11.4
182 | SRSE | ≤ 0.25
183 | KYSE | ≤ 0.25
184 | SDSE | ≤ 0.25
185 | LNSE | ≤ 0.25
186 | FFRE | ≤ 0.25
187 | EVVH | ≤ 0.25
188 | TGPK | ≤ 0.25
189 | GKHW | ≤ 0.25
190 | FNVA | ≤ 0.25
191 | KTII | ≤ 0.25
192 | SGSE | 15.4

Row | Variant | enrichment ratio
193 | GGSE | ≤ 0.25
194 | TGSE | 7.38
195 | IEKG | ≤ 0.25
196 | LARL | ≤ 0.25
197 | SSPS | ≤ 0.25
198 | YHLR | ≤ 0.25
199 | MSCI | 16.7
200 | MSGM | 6.76
201 | MSPI | ≤ 0.25
202 | MSWI | 14.1
203 | MSYK | ≤ 0.25
204 | MSYI | 12.1
205 | MSWM | 23.7
206 | MSYD | ≤ 0.25
207 | MSCS | 0.763
208 | MSTA | ≤ 0.25
209 | MSPM | ≤ 0.25
210 | MSCA | 0.541
211 | KTWF | ≤ 0.25
212 | YIVR | ≤ 0.25
213 | DSYR | ≤ 0.25
214 | WDLV | ≤ 0.25
215 | SPGS | ≤ 0.25
216 | AEGC | 2.22

Row | Variant | enrichment ratio
217 | KSFY | ≤ 0.25
218 | MSSF | 0.41
219 | MSQM | ≤ 0.25
220 | MSSM | 11.9
221 | MSAT | 7.26
222 | MSFD | ≤ 0.25
223 | WIAS | ≤ 0.25
224 | KAFL | ≤ 0.25
225 | MSAS | 12.6
226 | MAFL | 12.9
227 | MSFY | 12.3
228 | NAFL | 0.25
229 | PAHY | ≤ 0.25
230 | AKLK | ≤ 0.25
231 | MEND | ≤ 0.25
232 | PTHW | ≤ 0.25
233 | AVIT | 1.3
234 | MIMD | ≤ 0.25
235 | LLDF | ≤ 0.25
236 | NAWF | ≤ 0.25
237 | PFLK | ≤ 0.25
238 | RPFK | ≤ 0.25
239 | MSGD | ≤ 0.25
240 | MSLM | 15.9

Row | Variant | enrichment ratio
241 | MSLF | 1.86
242 | MSFC | 14.1
243 | MSTC | 1.5
244 | MSTD | ≤ 0.25
245 | MSGI | 17.5
246 | MSFA | 2.31
247 | MSHQ | 12
248 | MSHP | ≤ 0.25
249 | MSLA | 5.33
250 | MSGR | ≤ 0.25
251 | IAPP | ≤ 0.25
252 | NMIK | ≤ 0.25
253 | DCGT | ≤ 0.25
254 | EMPS | ≤ 0.25
255 | NEEL | ≤ 0.25
256 | MHMN | ≤ 0.25
257 | NGVW | ≤ 0.25
258 | MSTI | 18.2
259 | MSGA | 0.29
260 | MSGG | ≤ 0.25
261 | MSCF | 1.71
262 | KSHM | ≤ 0.25
263 | KSFL | ≤ 0.25
264 | MSFL | 13.3

Row | Variant | enrichment ratio
265 | MRHM | ≤ 0.25
266 | MSGQ | 14.3
267 | MSHM | 22
268 | MSLY | 0.424
269 | MEFL | 8.98
270 | SKYM | ≤ 0.25
271 | CCSC | ≤ 0.25
272 | FTRK | ≤ 0.25
273 | MDDW | ≤ 0.25
274 | ADPG | ≤ 0.25
275 | VPPG | ≤ 0.25
276 | LIYG | ≤ 0.25
277 | MSEL | ≤ 0.25
278 | MSCV | 15.3
279 | MSWL | 14.4
280 | MSCE | ≤ 0.25
281 | MSTW | ≤ 0.25
282 | MSRL | ≤ 0.25
283 | GKQS | ≤ 0.25
284 | SDCI | 4.22
285 | QYNK | ≤ 0.25
286 | GGPL | ≤ 0.25
287 | SNVY | 1.11
288 | KAII | ≤ 0.25

Row | Variant | enrichment ratio
289 | KKII | ≤ 0.25
290 | AKII | 13.6
291 | AAII | 12.4
292 | ADII | 1.41
293 | NAII | ≤ 0.25
294 | DMTW | ≤ 0.25
295 | IQGQ | ≤ 0.25
296 | GIPQ | ≤ 0.25
297 | CTSL | 11.6
298 | CVSL | ≤ 0.25
299 | YTSL | ≤ 0.25
300 | GTSL | 9.63
301 | KQSL | ≤ 0.25
302 | TTSL | 17.6
303 | TVPF | ≤ 0.25
304 | QVGW | 2.43
305 | EDEG | ≤ 0.25
306 | FEDM | ≤ 0.25
